In PubChem BioAssay (Tox21):
Results filed as inconclusive are left out. Active and inactive are the calls of the source. Unless noted, the call rests on the fitted dose curve; in most records, active means well fitted curve in the direction sought with a large enough effect in the repeat runs; inconclusive means weak or mixed curves; inactive means no such curve, though single readings can be large; an effect the other way counts as inactive or inconclusive. Residues, ends and D or L forms follow the SMILES beside them.

Assays:
[1] = qHTS assay to identify aromatase inhibitors - cell viability counter screen (AID 743084);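 further: cells stimulated with testosterone during compound exposure; nearly all actives have a fitted effect of over 55% in size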
[2] = target: Aryl hydrocarbon receptor (Homo sapiens) (UniProt P35869); test: qHTS assay to identify small molecule that activate the aryl hydrocarbon receptor (AhR) signaling pathway (AID 743085); further: nearly all actives have a fitted effect of over 15% in size; further: potency means the concentration at half of the fitted maximal effect;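 on activation: HG2L7.5c1 human HepG2 liver cells with stably integrated DRE-driven firefly reporter; series mostly up to about 70 µM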
Procedure, shortened: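 Measured in HG2L7.5c1 cells: CellTiter-Fluor signal (30 min incubation, 37C) for viability, then luciferase luminescence (30 min, room temperature). Compound contact time was 24 h at 37C, following a 5 h pre-incubation.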

[3] = qHTS assay to identify small molecule that activate the aryl hydrocarbon receptor (AhR) signaling pathway - cell viability counter screen (AID 743086);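 further: HepG2 liver cells carrying the AhR DRE luciferase reporter; series mostly up to about 70 µM; nearly all actives have a fitted effect of over 45% in size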
Procedure, shortened: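 HepG2-AhR-luc (HG2L7.5c1) cells, 4000/well, treated 24 h at 37 C with compound; viability measured as CellTiter-Fluor fluorescence after 30 min in the same wells as the luciferase read.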

[4] = target: Peroxisome proliferator-activated receptor gamma (Homo sapiens) (UniProt P37231); test: qHTS assay to identify small molecule agonists of the peroxisome proliferator-activated receptor gamma (PPARg) signaling pathway (AID 743094; active means well fitted activation curve with a large enough effect in the signal ratio in the repeat runs, not every such curve was filed as active; the % refers to the signal ratio; further: potency means the concentration at half of the fitted maximal effect)
Procedure, shortened: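 Agonist activity was taken from a beta-lactamase reporter (FRET substrate, 1 h at room temperature) in HEK293H cells carrying a PPARg UAS-bla construct. Compounds in DMSO were incubated 17 h at 37C after a 5 h cell pre-incubation.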

Measured: Potency

Aryl hydrocarbon receptor (Homo sapiens), sequence (P35869 whole entry, looked up): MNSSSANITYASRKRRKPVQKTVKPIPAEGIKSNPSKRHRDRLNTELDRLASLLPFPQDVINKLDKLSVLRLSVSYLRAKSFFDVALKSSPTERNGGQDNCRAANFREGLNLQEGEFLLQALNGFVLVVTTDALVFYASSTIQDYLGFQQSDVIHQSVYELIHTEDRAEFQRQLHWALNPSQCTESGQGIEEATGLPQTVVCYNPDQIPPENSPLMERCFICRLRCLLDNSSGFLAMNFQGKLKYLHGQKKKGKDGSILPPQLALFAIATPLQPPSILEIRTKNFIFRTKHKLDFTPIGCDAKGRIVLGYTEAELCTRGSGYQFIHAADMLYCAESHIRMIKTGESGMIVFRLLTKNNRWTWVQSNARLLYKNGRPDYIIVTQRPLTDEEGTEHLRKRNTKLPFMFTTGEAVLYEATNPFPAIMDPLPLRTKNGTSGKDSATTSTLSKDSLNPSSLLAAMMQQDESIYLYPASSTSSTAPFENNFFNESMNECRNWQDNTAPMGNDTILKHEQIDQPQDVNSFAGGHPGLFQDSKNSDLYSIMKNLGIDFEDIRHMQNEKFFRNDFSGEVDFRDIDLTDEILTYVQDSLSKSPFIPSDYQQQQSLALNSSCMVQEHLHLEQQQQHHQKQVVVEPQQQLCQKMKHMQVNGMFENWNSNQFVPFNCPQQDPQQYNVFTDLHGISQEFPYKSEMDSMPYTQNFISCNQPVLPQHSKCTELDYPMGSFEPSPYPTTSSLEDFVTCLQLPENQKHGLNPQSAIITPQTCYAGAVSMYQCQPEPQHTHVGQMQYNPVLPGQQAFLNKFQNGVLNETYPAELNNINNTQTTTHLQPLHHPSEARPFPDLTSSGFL
Peroxisome proliferator-activated receptor gamma (Homo sapiens), sequence (P37231 whole entry, looked up): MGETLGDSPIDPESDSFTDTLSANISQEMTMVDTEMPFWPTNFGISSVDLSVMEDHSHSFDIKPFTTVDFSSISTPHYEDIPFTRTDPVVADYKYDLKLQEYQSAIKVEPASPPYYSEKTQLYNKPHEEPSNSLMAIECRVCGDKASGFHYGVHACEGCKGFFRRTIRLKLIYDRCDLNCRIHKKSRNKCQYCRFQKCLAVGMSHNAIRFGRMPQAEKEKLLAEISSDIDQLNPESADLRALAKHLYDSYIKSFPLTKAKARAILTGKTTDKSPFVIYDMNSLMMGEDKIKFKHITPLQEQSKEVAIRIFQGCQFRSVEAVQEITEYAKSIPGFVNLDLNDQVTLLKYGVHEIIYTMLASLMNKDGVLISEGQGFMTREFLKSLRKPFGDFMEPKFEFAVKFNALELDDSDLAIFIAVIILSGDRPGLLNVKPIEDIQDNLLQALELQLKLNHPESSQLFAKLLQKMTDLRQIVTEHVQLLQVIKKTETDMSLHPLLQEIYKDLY

OCCCNc1ccccc1
inactive: all assays above

CC(C)=CCC/C(C)=C/CC/C(C)=C/CC/C(C)=C/CC1=C(C)C(=O)c2ccccc2C1=O
active: [2] 10.6 µM
inactive: all other assays above

CCCCCCCCCCCCCCCCCCOCC(COP(=O)([O-])OCC[N+](C)(C)C)OC (stereo unspecified)
inactive: all assays above

CC(C)(Oc1ccc(C2CCCc3ccccc32)cc1)C(=O)O (stereo unspecified)
active: [4] 2.39 µM
inactive: all other assays above

CC(C)NCC1CCc2cc(CO)c([N+](=O)[O-])cc2N1 (stereo unspecified)
inactive: all assays above

CCOc1ccc(NC(=S)Nc2ccc(OCC)cc2)cc1
inactive: all assays above

NCC[C@H](O)C(=O)N[C@@H]1C[C@H](N)[C@@H](O[C@H]2O[C@H](CN)CC[C@H]2N)[C@H](O)[C@H]1O[C@H]1O[C@H](CO)[C@@H](O)[C@H](N)[C@H]1O
inactive: all assays above

NC(N)=NCC1COC2(CCCCC2)O1 (stereo unspecified)
inactive: all assays above

Nc1cc(Cl)c(NC2=NCCN2)c(Cl)c1
inactive: all assays above

O=C(O)CCCC/C=C(\c1ccccc1)c1cccnc1
inactive: all assays above

C[C@@H]1O[C@@H](OC[C@H]2O[C@@H](Oc3c(-c4ccc(OCCO)c(OCCO)c4)oc4cc(OCCO)cc(O)c4c3=O)[C@H](O)[C@@H](O)[C@@H]2O)[C@H](O)[C@H](O)[C@H]1O
inactive: all assays above

C[C@@H]1C(=O)NC2=Nc3cccc(Cl)c3CN21
inactive: all assays above

C[C@H](O)CN(C)C
inactive: all assays above

CC1(C)S[C@@H]2[C@H](NC(=O)[C@@H](NC(=O)N3CCNC3=O)c3ccccc3)C(=O)N2[C@H]1C(=O)O
inactive: all assays above

NC(=O)CC[C@@H]1NC(=O)[C@H](Cc2ccccc2)NC(=O)[C@H](Cc2ccc(O)cc2)NC(=O)[C@@H](N)CSSC[C@@H](C(=O)N2CCC[C@H]2C(=O)N[C@@H](CCCN=C(N)N)C(=O)NCC(N)=O)NC(=O)[C@H](CC(N)=O)NC1=O
inactive: all assays above

CC[C@@H](C)[C@H](N)C(=O)O
inactive: all assays above

O=C(O)c1cc2cc(Cc3cccnc3)ccc2o1
inactive: all assays above

O=C(O)/C=C/C(O)c1ccc(Cl)cc1 (stereo unspecified)
inactive: all assays above

CCCCCCCCCC(=O)NO
inactive: all assays above

CC(C)[C@H](NC(=O)[C@H](CC(=O)O)NC(=O)[C@H](CCCCN)NC(=O)[C@@H](N)CCCN=C(N)N)C(=O)N[C@@H](Cc1ccc(O)cc1)C(=O)O (H-RKDVY-OH)
inactive: all assays above

CC/C=C\C/C=C\C/C=C\C/C=C\C/C=C\C/C=C\CCC(=O)O
inactive: all assays above

O=C(O)[C@@H]1C[C@H](CP(=O)(O)O)CCN1
inactive: all assays above

CC(=O)OCC(=O)[C@@]1(O)CC[C@H]2[C@@H]3CCC4=CC(=O)CC[C@]4(C)C3=CC[C@@]21C
inactive: all assays above

CC(C)COC(=O)OCN1C(=O)CN(CCN2CC(=O)N(COC(=O)OCC(C)C)C(=O)C2)CC1=O
inactive: all assays above

NC(=O)[C@H]1O[C@@H](O)[C@H](O)[C@@H](O)[C@@H]1O
inactive: all assays above

CC(C)(C)C(=O)OCC(=O)[C@H]1CC[C@H]2[C@@H]3CCC4=CC(=O)CC[C@]4(C)[C@H]3CC[C@]12C
inactive: all assays above

CO/N=C(\C(=O)N[C@@H]1C(=O)N2C(C(=O)O)=C(CSc3cnns3)CS[C@H]12)c1csc(N)n1
inactive: all assays above

CO/N=C(\C(=O)N[C@@H]1C(=O)N2C(C(=O)O)=C(C[N+]3(C)CCCC3)CS[C@H]12)c1csc(N)n1
inactive: all assays above

NC(=O)c1cc[n+](CC2=C(C(=O)O)N3C(=O)[C@@H](NC(=O)C(c4ccccc4)S(=O)(=O)[O-])[C@H]3SC2)cc1 (stereo partly specified)
inactive: all assays above
